A short description of experiment [1]: Viability qHTS for spleen associated tyrosine kinase inhibitor (SYKi) naive MV4-11 cells (AID 1963823). Note: nearly all actives have a fitted effect of over 40% in size. The note with it: MV4-11 AML viability, CellTiter-Glo luminescence, 72 h; series mostly up to 45 µM. An outline of the steps: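 Luminescence from CellTiter-Glo, developed 10 min at room temperature, gave viability of MV4-11 cells never exposed to SYK inhibitor. Cells (500/well) had been incubated with compounds for 72 hr under standard culture conditions.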
Background: Quantitative high-throughput screening tests each substance at several concentrations.

Experiment [2] in a line: Viability qHTS for spleen associated tyrosine kinase inhibitor (SYKi) drug resistant MV4-11 cells (AID 1963824). Note: nearly all actives have a fitted effect of over 35% in size. Conditions: SYKi-resistant MV4-11 viability, CellTiter-Glo, 72 h; series mostly up to 45 µM. An outline of the steps: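 SYK-inhibitor-resistant MV4-11 AML cells were seeded at 500 per well onto compound and cultured 72 hours (37 °C, 5% CO2). CellTiter-Glo was then added, and after 10 min at room temperature, luminescence gave viability.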

Inconclusive results are not listed. A number with no mark means an inactive call. The source made the active and inactive calls. Calls come from the whole dose curve; as a rule, active = well fitted cell-killing curve with a large enough effect; inconclusive = small, poorly fitted or top-dose-only effect, or effect the other way; inactive = no such curve, though single readings can be large or run the other way.
Potency is the fitted concentration of half-maximal effect.

On to `C[C@@H]1O[C@@H](O[C@@H]2CO[C@@H](O[C@H]3CC[C@@]4(C)C(CC[C@]5(C)C4CC=C4[C@@H]6CC(C)(C)CC[C@]6(C(=O)O[C@@H]6O[C@H](CO)[C@@H](O)[C@H](O)[C@H]6O)CC[C@]45C)[C@]3(C)CO)[C@H](O)[C@H]2O[C@@H]2O[C@H](CO)[C@@H](O)[C@H](O)[C@H]2O)[C@H](O)[C@H](O)[C@H]1O` (stereo partly specified), for which the viability (% of control) in experiment [1] was 57.4% [at 9.25 µM]. For the same compound, in experiment [2], the viability, % of control is 62.6% [at 9.25 µM].

In the case of `Cc1ccc(NS(=O)(=O)c2cc3c(cc2N[C@@H](C)CO)NC(=O)CC3)cc1Cl`, the Potency was 16.4 µM (active) in experiment [1] and 11.6 µM (active) in experiment [2].

Turning to `C=C(C)C(=O)O[C@H]1C[C@@](C)(OC(C)=O)[C@@]2(O)CC[C@@](C)(O)[C@H](OC(C)=O)[C@@]23OC(=O)C(COC)=C13`, the Potency was 8.93 µM (active) in experiment [1] and 11.2 µM (active) in experiment [2].

Regarding `COC(=O)C1=CO[C@@H](O[C@@H]2O[C@H](CO[C@@H]3O[C@H](COC(=O)/C=C/c4ccc(O)cc4)[C@@H](O)[C@H](O)[C@H]3O)[C@@H](O)[C@H](O)[C@H]2O)[C@@H]2C(CO)=CC[C@H]12`, the Potency result in experiment [1] and in experiment [2] was “inactive” each time.

`CC1C(OC(=O)c2ccccc2)C(O)C2C(C(=O)O)=COC(OC3OC(CO)C(O)C(O)C3O)C12` (stereo unspecified): the Potency result in experiment [1] and in experiment [2] was “inactive” each time.

`CCC(CCO[C@@H]1O[C@H](CO[C@H]2OC[C@](O)(CO)[C@H]2O)[C@@H](O)[C@H](O)[C@H]1O)C(C)(C)O` (stereo partly specified): the Potency result in experiment [1] and in experiment [2] was “inactive” throughout.

With `CC[C@@H](N)CNc1ccnc(-c2cc(-c3cnn(C)c3)ccc2O)n1`, the Potency is 0.92 µM (active) in experiment [1] and 1.64 µM (active) in experiment [2].

For the compound `CCOC(CN1C(=O)[C@](CC(=O)Nc2ccc(C)cc2)(NC(=O)Nc2ccc(C)cc2)c2ccccc21)OCC`, the figures for the Potency in experiment [1] and in experiment [2] were 18.6 µM (active) and 14.8 µM (active), respectively.

For `CC(C)CCNC(=O)[C@H](CC(C)C)NC(=O)[C@H]1O[C@@H]1C(=O)O`, the Potency result in experiment [1] and in experiment [2] was “inactive” each time.

Turning to `O=S(c1cc(Cl)cc(Cl)c1O)c1cc(Cl)cc(Cl)c1O`, the Potency entry in experiment [1] and in experiment [2] was “inactive” in each case.

`C=CC(C)(CC/C=C(\C)C(=O)OC)OC1OC(COC(=O)CC(C)(O)CC(=O)O)C(OC2OC(CO)C(O)C(O)C2O)C(O)C1O` (stereo unspecified): the Potency result in experiment [1] and in experiment [2] was “inactive” each time.

Turning to `CC1CCC2(C(=O)OC3OC(COC4OC(CO)C(O)C(O)C4O)C(O)C(O)C3O)CCC3(C)C(=CCC4C5(C)CCC(O)C(C)(C(=O)O)C5CCC43C)C2C1(C)O` (stereo unspecified), the viability (% of control) in experiment [1] is 98.4% [at 9.25 µM]. Besides, in experiment [2], the viability, % of control is 98.8% [at 9.25 µM].

With `O=C(/C=C/c1ccccc1)O[C@@H]1[C@@H](CO)O[C@@](CO)(O[C@H]2O[C@H](CO)[C@@H](O)[C@H](O)[C@H]2O)[C@H]1O`, the Potency result in experiment [1] and in experiment [2] was “inactive” each time.

In the case of `CN(C)CCCCCCNC(=O)c1cccc(-c2cc(O)c3ncccc3c2)c1`, the Potency in experiment [1] was 2.59 µM (active); in experiment [2], 3.26 µM (active).

Take `CC1NC(=O)C(Cc2c[nH]c3ccccc23)NC1=O` (stereo unspecified): the Potency entry in experiment [1] and in experiment [2] was “inactive” throughout.

Regarding `C[C@H](Oc1cc(-n2cnc3ccc(CN4CCN(C)CC4)cc32)sc1C(N)=O)c1ccccc1C(F)(F)F`, the Potency in experiment [1] is 1.03 µM (active); in experiment [2], 0.58 µM (active).

Take `COc1ccccc1-c1cc(Nc2cccc(CS(N)(=O)=O)c2)ncn1`: the Potency in experiment [1] was 9.2 µM (active); in experiment [2] it was 8.2 µM (active).

As for `CC(O)(CC(=O)O)CC(=O)O[C@@H]1[C@@H](O)[C@H](OCCc2ccccc2)O[C@H](CO)[C@H]1O` (stereo partly specified), the Potency result in experiment [1] and in experiment [2] was “inactive” each time.

As to `CC1CCC2(C(=O)OC3OC(CO)C(O)C(O)C3O)CCC3(C)C(=CCC4C5(C)CC(O)C(O)C(C)(C(=O)O)C5CCC43C)C2C1(C)O` (stereo unspecified), the Potency result in experiment [1] and in experiment [2] was “inactive” in each case.

In the case of `N[C@@]1(C(=O)O)CC[C@H]2[C@H](C(=O)O)[C@H]21`, the Potency result in experiment [1] and in experiment [2] was “inactive” each time.

Take `CC1CCC2C(C(=O)O)=CC3(O)CC(C)(C)CC123` (stereo unspecified): the Potency result in experiment [1] and in experiment [2] was “inactive” throughout.

With `C=C1[C@@H](OC(C)=O)CC[C@@]2(C)[C@@H](OC(C)=O)[C@H](OC(C)=O)C3=C(C)C[C@H](OC(=O)C(C)CC)[C@@H]([C@@H](OC(C)=O)[C@H]12)C3(C)C` (stereo partly specified), the figures for the Potency in experiment [1] and in experiment [2] were 1.53 µM (active) and 1.22 µM (active), respectively.

Turning to `CC(C)=CC[C@H]1O[C@]2(O)C([C@H]3CCC4[C@@]5(C)CC[C@H](O[C@@H]6O[C@H](CO)[C@H](O)[C@H](O[C@@H]7O[C@H](CO)[C@@H](O)[C@H](O)[C@H]7O)[C@H]6O[C@@H]6O[C@@H](C)[C@H](O)[C@@H](O)[C@H]6O)C(C)(C)C5CC[C@@]4(C)[C@]3(C)[C@H]2O)[C@@]1(C)O` (stereo partly specified), the viability (% of control) in experiment [1] was 84.2% [at 9.25 µM]. Further, in experiment [2], the viability, % of control was 80.7% [at 9.25 µM].

For the compound `COc1cc(NC(=O)c2cc(C3CC3)on2)c(OC)cc1Cl`, the Potency result in experiment [1] and in experiment [2] was “inactive” in each case.

`Clc1ccc(Nc2nc3ccccc3c3nc(C4CCCCC4)[nH]c23)cc1Cl`: the Potency in experiment [1] is 18.4 µM (active); in experiment [2], 8.2 µM (active).

`COc1cc(C2c3cc4c(c(O)c3CC(CO)C2C(=O)O)OCO4)cc(OC)c1O` (stereo unspecified): the Potency in experiment [1] is 2.52 µM (active); in experiment [2], 2 µM (active).

As for `CC(C)=CCC(O)/C(C)=C/CO[C@@H]1O[C@H](CO)[C@@H](O)[C@H](O)[C@H]1O` (stereo partly specified), the Potency result in experiment [1] and in experiment [2] was “inactive” in each case.

For the compound `O=C(/C=C/c1ccccc1)OCC1=CC[C@@H]2C(C(=O)O)=CO[C@@H](O[C@@H]3O[C@H](CO)[C@@H](O)[C@H](O)[C@H]3O)[C@H]12`, the Potency result in experiment [1] and in experiment [2] was “inactive” each time.

The values above are taken from PubChem BioAssay (NCATS).
